From paper PMC7819943, “Rice protein-binding microarrays: a tool to detect cis-acting elements near promoter regions in rice” come the findings set out here.

The full ranking holds about 39,000 sequences; the median of “fluorescence intensity (a.u.)” is about 4,300, and the highest 2% start at about 39,000. The list comes from a sample in which the highest values are over-represented; it also holds similar and randomly drawn sequences.

This test has as its target T1, OsSMF1 (Oryza sativa, UniProt Q6ZLB0 1-436).
T1 sequence: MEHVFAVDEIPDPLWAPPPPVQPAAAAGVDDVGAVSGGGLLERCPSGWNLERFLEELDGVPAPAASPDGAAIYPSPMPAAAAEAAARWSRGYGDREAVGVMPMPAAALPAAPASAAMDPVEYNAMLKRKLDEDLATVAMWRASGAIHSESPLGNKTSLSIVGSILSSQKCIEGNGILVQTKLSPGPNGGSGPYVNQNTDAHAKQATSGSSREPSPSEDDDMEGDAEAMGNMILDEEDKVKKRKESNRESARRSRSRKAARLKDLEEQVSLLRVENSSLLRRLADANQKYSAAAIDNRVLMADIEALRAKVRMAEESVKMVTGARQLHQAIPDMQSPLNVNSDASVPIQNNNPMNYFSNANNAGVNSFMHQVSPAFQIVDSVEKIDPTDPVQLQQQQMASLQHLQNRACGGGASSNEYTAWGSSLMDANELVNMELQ
Description: protein-binding microarray (RPBM); PBS, 2% BSA, 51.3 ng/ul salmon testes DNA, 50 uM zinc acetate, 200 nM TF, 25 C, 1 h; high values mean tight binding. The following applies: protein: recombinant; tags: N-terminal polyhistidine and DsRed monomer fusion (pET32a); chain copies: 2; label: CyDye5-dUTP incorporated in the synthesized complementary strand; 3' TTTTT single-stranded linker to array surface; dsDNA, one strand shown. In outline: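 Transcription factors were each fused at the N-terminus to a polyhistidine tag plus DsRed and expressed in E. coli BL21-CodonPlus before Ni–NTA purification. Binding to a double-stranded custom Agilent array was carried out with 200 nM protein at 25 °C for 1 h in PBS, 2% BSA, salmon testes DNA and 50 µM zinc acetate. The binding signal is per-feature fluorescence intensity, in arbitrary units, on an Axon 4000B scanner.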
For the sequence “TCTCTCTTCACGGGAGGGCAGTGTGGTTTTGGTCGGATTCCGGAGTCACCTAGTGCAG”, the binding signal was 3530 fluorescence intensity (a.u.).

On to “AAGGAAGTCGTTTTGGACAGCGACACAGTCTCTAAAACACCGGAGTCACCTAGTGCAG”, for which the binding signal was 58900 fluorescence intensity (a.u.).

Regarding “GAAACTTTCCTACGCACAAACTTTCAACTTTTACGTCACACGGAGTCACCTAGTGCAG”, the binding signal was 3340 fluorescence intensity (a.u.).

As to “GGCGGCGGCGGAGAAGGAGAGGCCGCCCGCCGCGTGGCGCCGGAGTCACCTAGTGCAG”, the binding signal is 6420 fluorescence intensity (a.u.).

With “TATAGCAAAGAAAAGTAAAATAAGAGGCATGAGCTCACGCCGGAGTCACCTAGTGCAG”, the binding signal is 37800 fluorescence intensity (a.u.).

As for “AGTGTCAGTACACACACTAGCTTCTCTCACCGGCTCTCCGCGGAGTCACCTAGTGCAG”, the binding signal is 3210 fluorescence intensity (a.u.).

On to “TCCAAATAGCACGTACGCATGCATGCGTCCATGCCATCTCCGGAGTCACCTAGTGCAG”, for which the binding signal was 3270 fluorescence intensity (a.u.).

On to “GTTTAATGGGTTGATGTGGCATGCTTACATATAGGTTTTACGGAGTCACCTAGTGCAG”, for which the binding signal was 5830 fluorescence intensity (a.u.).

As for “CAAGATGGGTCGGGTTGGGTGGGGTTACTCGCACTAGCACCGGAGTCACCTAGTGCAG”, the binding signal was 3160 fluorescence intensity (a.u.).

For the sequence “CGACCGACATATCTTCATAATTACCAAGTCATCATGCGACCGGAGTCACCTAGTGCAG”, the binding signal was 4520 fluorescence intensity (a.u.).

Turning to “TGTGACACATGTTACACATAATTATTATGTGAGTGGTAAACGGAGTCACCTAGTGCAG”, the binding signal is 4020 fluorescence intensity (a.u.).

As for “TGTGTTCTCAATTTTGCGTGTTCTCAATGACACGTGAACACGGAGTCACCTAGTGCAG”, the binding signal was 5630 fluorescence intensity (a.u.).

As to “TTTAATTCAAATGCCAGCTAAGCGCTACGTCAACCCTACACGGAGTCACCTAGTGCAG”, the binding signal is 15500 fluorescence intensity (a.u.).

As for “ACAGTACTTGGCTGTAGCGGGCATCTTGTCCTGGCATGTGCGGAGTCACCTAGTGCAG”, the binding signal was 3600 fluorescence intensity (a.u.).

Turning to “CTTCCACTGACATGACACCAAGAGACCACTTTCTTTAATTCGGAGTCACCTAGTGCAG”, the binding signal was 3250 fluorescence intensity (a.u.).

For “ATGTTTTCTAGACTAATATACTATTAATCTATCTTTTATCCGGAGTCACCTAGTGCAG”, the binding signal was 36400 fluorescence intensity (a.u.).

Consider “GGGGTGCTTCACAAATCCCCTTGCGTACATGAGGTGTTTTCGGAGTCACCTAGTGCAG”, for which the binding signal is 3320 fluorescence intensity (a.u.).

On to “TTACACGTTAAGAAAGTGCTAAGTAAACAAGACTGCCTGACGGAGTCACCTAGTGCAG”, for which the binding signal is 17700 fluorescence intensity (a.u.).

On to “CACACCCTTACTGTAGCTATCACTGCACAAAGCCAAAACCCGGAGTCACCTAGTGCAG”, for which the binding signal was 43600 fluorescence intensity (a.u.).

In the case of “ACATTATCATGTCACGTCGTCGCGTAATCATGGGTACCCACGGAGTCACCTAGTGCAG”, the binding signal was 4200 fluorescence intensity (a.u.).

On to “GAGATGGGAGGAGAGCTAGCTAGCCGCCGAGGCTGAGCTCCGGAGTCACCTAGTGCAG”, for which the binding signal was 40600 fluorescence intensity (a.u.).

In the case of “TCCATGGCGCCACACGTCACCACCTTCTCACACCCTCGTCCGGAGTCACCTAGTGCAG”, the binding signal was 18400 fluorescence intensity (a.u.).

For “CACTCTTTATTTTATTATGACTTGATTCGTCATCAAATGTCGGAGTCACCTAGTGCAG”, the binding signal was 3870 fluorescence intensity (a.u.).

As to “GTGCAGATCCACTGTCTGCTCATTGGGCTTATTCATGGCTCGGAGTCACCTAGTGCAG”, the binding signal was 40700 fluorescence intensity (a.u.).

Regarding “GGTTTAGACGTGGCGGTGGTGGGTGGCGTACGTTTGGGTTCGGAGTCACCTAGTGCAG”, the binding signal was 5180 fluorescence intensity (a.u.).

For “CCGCGCTCACCTGCCGGGCGTGGCGCGCCGCGGTGGCCTCCGGAGTCACCTAGTGCAG”, the binding signal is 3140 fluorescence intensity (a.u.).

As for “GGACGGTTTCGCTGATGTGGCGCCTACGTGGCATCCTAATCGGAGTCACCTAGTGCAG”, the binding signal was 20300 fluorescence intensity (a.u.).

Consider “TGTGGTGGCGAGCGGCACGGAGGCGGGGCGGTGGAGGGAGCGGAGTCACCTAGTGCAG”, for which the binding signal is 3980 fluorescence intensity (a.u.).

As to “CTGTTTCAGCACCACTGAGTTCGCAGCAAATGACACAAGGCGGAGTCACCTAGTGCAG”, the binding signal was 3340 fluorescence intensity (a.u.).

Take “TAGCCAGGAGGGAGGTGGCAAAACAGAATGATGGGAGGGACGGAGTCACCTAGTGCAG”: the binding signal is 3220 fluorescence intensity (a.u.).

“TATGAACACATATGTAGCATACGCTTAAATAGACGAAGACCGGAGTCACCTAGTGCAG”: the binding signal is 40500 fluorescence intensity (a.u.).

Take “CTCCTCCCATGCGCCGCCACGTAGGATCGCGCGATCAGATCGGAGTCACCTAGTGCAG”: the binding signal was 10300 fluorescence intensity (a.u.).

In the case of “TGGGCGAGGAAGATATGAGTGTGAAAGGATGGAGGGCCCACGGAGTCACCTAGTGCAG”, the binding signal was 32900 fluorescence intensity (a.u.).

As for “CCGCGGCCACCTGGCCTACCTCGCCTCTCCCGTGGGCCCCCGGAGTCACCTAGTGCAG”, the binding signal is 3240 fluorescence intensity (a.u.).

In the case of “TTTTGGGCCTCCTGTGACCTACATGGGCCGCACTTCTTTCCGGAGTCACCTAGTGCAG”, the binding signal was 25900 fluorescence intensity (a.u.).

Consider “TAAAATTATTATATTTTATAAGAAAGGTAACAAGTAAACACGGAGTCACCTAGTGCAG”, for which the binding signal was 28600 fluorescence intensity (a.u.).

“CTTGTCGCATCTGAACGTGTCGAGTCACACCTGTGTGTTACGGAGTCACCTAGTGCAG”: the binding signal was 8330 fluorescence intensity (a.u.).

With “CTCACTGGTATGCTCACCACCACTTTAAGACTGTGTTTGTCGGAGTCACCTAGTGCAG”, the binding signal was 3730 fluorescence intensity (a.u.).

As to “AGAGGAGCATCTTCTCGCCTGAGATTCCGTCGACGCCATTCGGAGTCACCTAGTGCAG”, the binding signal was 3540 fluorescence intensity (a.u.).

As for “GAGAATGATGTATGCACGCAGATGACATGGTATGATGAACCGGAGTCACCTAGTGCAG”, the binding signal is 4370 fluorescence intensity (a.u.).

For the sequence “CATGGTGATGATGGCGGCGGGCGTCCGTCAGCGCCCGCACCGGAGTCACCTAGTGCAG”, the binding signal is 5860 fluorescence intensity (a.u.).

As for “CGGCGCAGATCCGGCGAGCGGCGGCGGCGGAAGCTGATGGCGGAGTCACCTAGTGCAG”, the binding signal was 39900 fluorescence intensity (a.u.).

On to “AAAAGCCCACCACCACCCAACCCGCCCAACGCCACGTCACCGGAGTCACCTAGTGCAG”, for which the binding signal is 24800 fluorescence intensity (a.u.).

“AGTGCTTTATCACACAGAATCAATACCCAAGAAGCATATGCGGAGTCACCTAGTGCAG”: the binding signal is 41000 fluorescence intensity (a.u.).

As for “GCAGACGGCGCGGTCGACCCACCGTCTGCCACGTCAGCTTCGGAGTCACCTAGTGCAG”, the binding signal was 37200 fluorescence intensity (a.u.).

Turning to “AACTTTTAATGATGTTCAACATGGGAAAATATGTGGTGGACGGAGTCACCTAGTGCAG”, the binding signal is 8320 fluorescence intensity (a.u.).

“CATATGCCATCTAATCATCCTTGTCTGATGTCATTTATTCCGGAGTCACCTAGTGCAG”: the binding signal was 5870 fluorescence intensity (a.u.).

As to “CACGTGTTTTCTCGATGTCCACGTGGTGATGTGGAATTGTCGGAGTCACCTAGTGCAG”, the binding signal is 14800 fluorescence intensity (a.u.).

In the case of “GAAGTGGCGGCCCTTGGCGGAGAGAATGGCATGGCGAGAGCGGAGTCACCTAGTGCAG”, the binding signal is 65100 fluorescence intensity (a.u.).

For “CGCCCAGGACGTCATGCCGGAGCTGGCCATGGTCACCGCGCGGAGTCACCTAGTGCAG”, the binding signal is 4070 fluorescence intensity (a.u.).

As to “GAGCCTTACCGGCTCAGACTTGGCATGACGTGGACGTACACGGAGTCACCTAGTGCAG”, the binding signal is 22500 fluorescence intensity (a.u.).

As to “TCCAGGGAGCCGCGGTGGCATATGTTGCTGACATGTTTTCCGGAGTCACCTAGTGCAG”, the binding signal is 5340 fluorescence intensity (a.u.).

With “CCCTTCCGGCTTCCACGCGTCGGGAACCGAAGTCCAAACCCGGAGTCACCTAGTGCAG”, the binding signal was 3360 fluorescence intensity (a.u.).

For the sequence “TGTCATTGACTCACGTGGGTCCTACATGTCATTGAGCTTTCGGAGTCACCTAGTGCAG”, the binding signal was 10300 fluorescence intensity (a.u.).

For the sequence “GAATTGCCACGTAAGCACCACGTCAGTGCCATGTCAGATGCGGAGTCACCTAGTGCAG”, the binding signal is 52400 fluorescence intensity (a.u.).

With “CCATCCACCATTCACTTTCCCACCTACCTCCACTATTTATCGGAGTCACCTAGTGCAG”, the binding signal was 3430 fluorescence intensity (a.u.).

As to “CCGCGTCCGTACTCTCTAGCCTGCGGGTAAGCAACGAACTCGGAGTCACCTAGTGCAG”, the binding signal was 45200 fluorescence intensity (a.u.).

On to “GCTGAGCAGGAGAGGGGCGCCGATCTCCATCCGGCGAGCACGGAGTCACCTAGTGCAG”, for which the binding signal is 5450 fluorescence intensity (a.u.).
